# Compounds with a hit are over-represented: about 1.5% of the library has one in this group of screens.
# PriA SSB inh = inhibitors of Klebsiella pneumoniae PriA binding to SSB C-terminal tail, primary screen, biochemical, AlphaScreen; 0.6% of 430,000 active; AID 1272365, 2023; inhibition, % at 33 µM; AlphaScreen SSBct-PriA binding, biotinylated peptide; PriA–SSB C-terminal tail interaction (Klebsiella pneumoniae); in the data active = inhibition mostly above about 37%, no sharp cut-off; inactive = mostly below about 20%;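 also: plate controls were negative control peptide for no effect and reference peptide for full effect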
# CCHFV vOTU inh = CCHFV vOTU protease inhibitors, primary screen, biochemical, Pep-AMC substrate, fluorescence; Crimean-Congo hemorrhagic fever virus L polyprotein viral ovarian tumor (vOTU) protease …; inhibition, % at 11.5 µM; 0.55% of 370,000 active; in the data active = inhibition above about 30%; also: 0% = vehicle wells with enzyme and 100% = no enzyme wells
# RN4220 kill = growth inhibition of S. aureus RN4220, primary screen, OD600; 0.33% of 330,000 active; 16 h; inhibition, % (concentration not given with the values); AID 1259311, 2017; in the data active = inhibition above about 85%;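 also: plate controls were untreated cells for no effect and reference antibiotic for full effect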
# ugtP null kill = growth inhibition of ugtP-null S. aureus, primary screen, RN4220 ugtP deletion, OD600 | 16 h | growth inhibition, % (concentration not given with the values) | 0.54% of 330,000 active | AID 1259309, 2017; in the data active = growth inhibition above about 68%;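 also: plate controls were untreated wells for no effect and antibiotic for full effect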
# VHR inh abs = VHR1 phosphatase inhibitors, primary screen, biochemical, absorbance, uHTS; 0.52% of 290,000 active; inhibition, % at 13.3 µM; Dual specificity protein phosphatase 3 (Homo sapiens), P51452; recombinant VHR phosphatase, pNPP absorbance; AID 1654, 2009; in the data active = inhibition above about 50%
# Target sequence (P51452 whole entry, looked up): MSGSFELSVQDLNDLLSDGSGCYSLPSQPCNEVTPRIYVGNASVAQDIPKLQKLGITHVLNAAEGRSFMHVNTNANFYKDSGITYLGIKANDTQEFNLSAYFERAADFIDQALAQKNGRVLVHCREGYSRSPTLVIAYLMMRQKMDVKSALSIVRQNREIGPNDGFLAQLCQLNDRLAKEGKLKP
# Numbers without * were called inactive; . = no result shown; + = active, no number.
SMILES,PriA SSB inh,CCHFV vOTU inh,RN4220 kill,ugtP null kill,VHR inh abs
COc1ccc(CCNC(=O)CCc2csc(NC(=O)c3cccs3)n2)cc1OC,-17,.,.,.,.
O=C(NCCn1ccnc1-c1ncccn1)Nc1c(F)cccc1F,86*,.,.,.,.
COc1ccc(C2CC(c3ccc(Cl)cc3)=NN2c2ccc(S(N)(=O)=O)cc2)cc1 (centres undefined),-4,-103,94*,40,.
CCC(C)C(CNC)NCC(Cc1cccc2ccccc12)NCCc1cccc(C(F)(F)F)c1 (centres undefined),.,.,101*,100*,.
COC(=O)Cc1ccc(NC(=S)N2CCN(c3cccc(O)c3)CC2)cc1,-3,-7,6,-5,55*
c1ccc2c(CNc3ccc(CNc4ncn[nH]4)cc3)cccc2c1,40*,10,-11,-19,4
CCOc1cc2c3c(c1)C1(Nc4ccccc4S1)C(=O)N3C(C)(C)CC2C (centres undefined),40*,-1,-3,-11,7
CCC[C@@H](CN1CCC[C@H]1CN1C(N)=NC[C@H]1CC(C)C)N1C[C@@H](Cc2ccccc2)N(CCCC2CCCC2)C1=N,6,11,100*,101*,.
CCCCCCCCCCCCCCCC[n+]1ccc(/C=N/O)cc1,.,56*,.,.,-7
c1ccc(-c2nc(NCc3ccc4c(c3)OCO4)c3cc(-c4ccccc4)sc3n2)cc1,2,.,.,.,.
CC(OC(=O)c1oc2ccccc2c1CSC1CCCCC1)C(=O)NC(N)=O (centres undefined),5,-13,-6,99*,14
CCc1cccc2sc(N(CCCn3ccnc3)C(=O)c3cccc(OC)c3OC)nc12,42*,.,.,.,.
COc1ccc2c(c1)c(/C=N/Nc1nc3ccccc3[nH]1)c(C)n2C,+,9,.,.,3
CCOc1ccc(CC(=O)Nc2nc(-c3cccnc3)cs2)cc1,-3,.,.,.,.
CCOc1cccc(C(=O)NC(=S)Nc2ccc(N3CCN(CC)CC3)cc2)c1,24,-6,2,94*,29
N#Cc1ccc(CSc2ncnc3c2cnn3Cc2ccccc2)cc1,0,1,-8,42,33
CCCCCCCCCCCCCCCC[n+]1cccc(C(=O)N(CC)CC)c1,2,22,100*,100*,-4
Cc1cc(F)ccc1S(=O)(=O)N1CCc2ncncc2C1,3,.,.,.,.
COc1ccc(NC(=O)NNC(=O)c2ccc(-c3ccccc3)cc2)c(OC)c1,2,-14,-2,3,4
COc1cc(-c2coc3c(C(=O)NCc4cccc(Cl)c4)cccc23)ccc1O,.,17,.,.,.
CCc1ccc(NC(=O)Cn2ncc3c(c2=O)N(C2CC2)C(=O)CS3)cc1,-6,.,.,.,.
COc1ccc(-c2n(CC(=O)OC3CC(C)CCC3C(C)C)c3ccccc3[n+]2C)cc1 (centres undefined),3,-3,101*,101*,-4
O=C(NCc1ccc(F)cc1)C(=O)NCc1ccc([C@@H](O)c2ccco2)s1,-16,.,.,.,.
CC(C)(C)c1cc(NC(=O)COC(=O)c2ccc(O)cc2O)n(-c2ccccc2)n1,-10,10,2,-4,.
CNc1nn(CC(=O)Nc2c(C)cccc2C)c(N)c1-c1nc(-c2ccc(C)cc2)no1,-2,.,.,.,.
SMILES,PriA SSB inh,CCHFV vOTU inh,RN4220 kill,ugtP null kill,VHR inh abs
Nn1c(-c2ccncc2)nn2c(=O)c3ccccc3nc12,4,.,.,.,.
CCOc1cc(CNc2ccc3cn[nH]c3c2)ccc1OC,-7,59*,0,-4,23
c1ccc(CNc2nc3ccccc3n3cnnc23)cc1,104*,6,2,13,0
CN(C)CCCN(C(=O)C1COc2ccccc2O1)c1nc2ccc(F)cc2s1 (centres undefined),-11,-5,5,-2,11
Cc1cc(C(O)CCNC(=O)C(=O)Nc2ccc(F)c(Cl)c2)c(C)o1 (centres undefined),4,.,.,.,.
CCc1nnc(NN=Cc2ccccc2F)n1N,3,.,13,3,.
Cc1nn(C)c(C)c1CCC(=O)N1CCCC(C(=O)c2cccc(OC(C)C)c2)C1 (centres undefined),-2,10,4,12,51*
CCOc1ccc(-c2cc(C)[n+](CCO)c(-c3ccc(OCC)cc3)c2)cc1,0,-89,3,-2,16
Cc1ccccc1NC(=O)c1ccc(COc2ccccc2C)o1,-30,.,.,.,.
O=C(c1cc([N+](=O)[O-])ccc1Cl)N1CCN(c2ccccc2)CC1,0,8,-1,2,4
NS(=O)(=O)c1ccc(NN=C2CCCCC2C2CCCCC2)c([N+](=O)[O-])c1 (centres undefined),40*,.,37,8,.
C[C@H]1CC[C@@]2(C)[C@@H](CC[C@@H]3[C@@H]2CC[C@]2(C)[C@@H](O)CC[C@@H]32)C1,-12,-7,94*,99*,7

# Assay outcomes (PubChem)
